{
  "source": "PubChem BioAssay (EPA / NIEHS)",
  "note": "Active and inactive are the calls of the source. Rule for the calls: active = hit-call score of the fitted dose curve at least 0.9, where 1 is the maximum; inactive = score below 0.9.",
  "data": [
    {"read-out": "E-selectin (Homo sapiens) (UniProt P16581)", "assay": "BSK_SAg_Eselectin: BioMAP Diversity Plus: SAg Assay for Eselectin Biomarker Activity (AID 2283091)", "conditions": "primary human HUVEC with PBMC; actives raise or lower the signal", "protocol": "BSK_SAg is a cell-based, multiplexed-readout assay that uses umbilical vein endothelium and peripheral blood mononuclear cells, a human vascular primary cell co-culture, with measurements taken at 24 hours after chemical dosing in a 96-well plate.BSK_SAg_Eselectin is an assay component measured in the BSK_SAg assay. It measures E-selectin antibody related to regulation of gene expression using ELISA technology.Data from the assay component BSK_SAg_Eselectin was analyzed into 1 assay endpoint. This assay endpoint, BSK_SAg_Eselectin, was analyzed with bidirectional fitting relative to DMSO as the negative control and baseline of activity. Using a type of binding reporter, gain or loss-of-signal activity can be used to understand changes in the signaling as they relate to the gene SELE. Furthermore, this assay endpoint can be referred to as a primary readout, because this assay has produced multiple assay endpoints where this one serves a signaling function. To generalize the intended target to other relatable targets, this assay endpoint is annotated to the cell adhesion molecules intended target family, where the subfamily is selectins.\nThe levels of cell surface (or secreted, indicated by the prefix \"s\") biomarker endpoints were measured by ELISA. Overt cytotoxicity to cells in confluent adherent cultures (all systems other than the BT system) was assessed by measuring total protein levels using sulforhodamine B (SRB) staining in parallel cultures at the time of biomarker measurements, indicated as SRB endpoints. For proliferation assays for adherent cell types, individual cell types are cultured at sub-confluence and relative cell numbers quantified by SRB staining at time points optimized for each system (48 h: 3C and CASM3C systems; 72 h: BT and HDF3CGF systems; 96 h: SAg system). SRB was performed by staining cells with 0.1% SRB after fixation with 10% TCA and reading wells at 560 nm.Viability and proliferation of PBMC (T cells) was quantified by Alamar Blue reduction for the SAg and BT systems. For PBMC viability (referred to as PBMC Cytotoxicity within the assay endpoint names), cells were plated (75,000/well in a 96-well plate) and then chemical samples added for 1 h before addition of activators, SEB and TSST-1 (20 ng/mL final concentration each). Cells were incubated for 90 h. Then, Alamar Blue (20 uL/well) (Invitrogen, Cat DAL1100) was added for 6 h, and the plates were read with a fluorescence microplate reader at 546/580 nm (excitation/emission). For PBMC proliferation, cells were plated and activated as above but incubated for only 16 h prior to addition of Alamar Blue. Plates were read after 6 h.", "values": [
      {"smiles": "COc1cc(C=O)cc2c1[C@H](COC(N)=O)[C@]1(OC(C)=O)ON2C[C@H]2[C@@H]1N2C(C)=O", "AC50": "21.4 µM (active)"},
      {"smiles": "CN(C)c1ccc(C(=O)c2ccc(N(C)C)cc2)cc1", "outcome": "inactive"},
      {"smiles": "Cc1ccc(N)cc1", "outcome": "inactive"},
      {"smiles": "O=Cc1ccco1", "outcome": "inactive"},
      {"smiles": "[Cl-].[Cl-].[Hg+2]", "AC50": "20 µM (active)"},
      {"smiles": "N#CC(Br)Br", "outcome": "inactive"},
      {"smiles": "Cc1ccc(N)c(N)c1", "AC50": "4.36 µM (active)"},
      {"smiles": "CCN(CC)N=O", "outcome": "inactive"},
      {"smiles": "N#CC(Br)(Br)C(N)=O", "outcome": "inactive"},
      {"smiles": "CC(C)(C)OOC(C)(C)CCC(C)(C)OOC(C)(C)C", "outcome": "inactive"},
      {"smiles": "Nc1ccc(Cc2ccc(N)cc2)cc1", "AC50": "13.6 µM (active)"},
      {"smiles": "CC(C)(C)OOC(=O)c1ccccc1", "outcome": "inactive"},
      {"smiles": "CCCCCCCCn1sccc1=O", "AC50": "12.8 µM (active)"},
      {"smiles": "C[N+](C)(C)CC1CO1", "note": "(stereo not given)", "outcome": "inactive"},
      {"smiles": "Oc1ccc2ccc3cccc4ccc1c2c34", "AC50": "30.7 µM (active)"},
      {"smiles": "Oc1ccccc1Cl", "outcome": "inactive"},
      {"smiles": "Clc1ccc(C(c2ccc(Cl)cc2)C(Cl)Cl)cc1", "AC50": "28.9 µM (active)"},
      {"smiles": "CCCCCCCCCCCCCN1CC(C)OC(C)C1", "note": "(stereo not given)", "outcome": "inactive"},
      {"smiles": "O=C(Nc1ccccc1)c1ccccc1I", "outcome": "inactive"},
      {"smiles": "Cc1ccc(N=C=O)cc1N=C=O", "outcome": "inactive"},
      {"smiles": "CC(O)CCO", "note": "(stereo not given)", "outcome": "inactive"},
      {"smiles": "O=[N+]([O-])c1ccc(Oc2ccc(Cl)cc2Cl)cc1", "AC50": "27.4 µM (active)"},
      {"smiles": "Cn1cc(-c2ccccc2)c(=O)c(-c2cccc(C(F)(F)F)c2)c1", "outcome": "inactive"},
      {"smiles": "CC(C)(OOC(C)(C)c1ccccc1)c1ccccc1", "AC50": "37 µM (active)"},
      {"smiles": "CCOC(=O)[C@]1(c2ccccc2)Oc2ccccc2[C@@H]1N", "outcome": "inactive"},
      {"smiles": "Nc1ccc(Oc2ccc(N)cc2)cc1", "outcome": "inactive"},
      {"smiles": "Nc1cc(Cl)cc(C(=O)O)c1Cl", "outcome": "inactive"},
      {"smiles": "CC(C)N(Cc1ccccc1)C(=O)C(C)(C)C", "outcome": "inactive"},
      {"smiles": "CCCCCOC(=O)c1ccccc1C(=O)OCCCCC", "AC50": "32.4 µM (active)"},
      {"smiles": "CC(C)(C)C(O)(CCc1ccc(Cl)cc1)Cn1cncn1", "note": "(stereo not given)", "outcome": "inactive"},
      {"smiles": "CCN(CC)CCO", "outcome": "inactive"},
      {"smiles": "Brc1ccc(Oc2ccccc2)cc1", "outcome": "inactive"},
      {"smiles": "COC(=O)Nc1nc2ccccc2[nH]1", "outcome": "inactive"},
      {"smiles": "ClCCOCCCl", "outcome": "inactive"},
      {"smiles": "O=[N+]([O-])C(Br)(CO)CO", "AC50": "24.7 µM (active)"},
      {"smiles": "Nc1ccc(N=Nc2ccccc2)cc1", "outcome": "inactive"},
      {"smiles": "O=C(Oc1ccc(Br)cc1)N1CCN2CCC1CC2", "outcome": "inactive"},
      {"smiles": "CCCCOC(=O)c1ccccc1C(=O)OCc1ccccc1", "outcome": "inactive"},
      {"smiles": "c1ccc(C2CO2)cc1", "note": "(stereo not given)", "outcome": "inactive"},
      {"smiles": "CN(C)[C@@H]1C(=O)C(C(N)=O)=C(O)[C@@]2(O)C(=O)C3=C(O)c4c(O)cccc4[C@@](C)(O)[C@H]3C[C@@H]12", "outcome": "inactive"}
    ]}
  ]
}
